Screening data deposited in PubChem BioAssay by National Center for Advancing Translational Sciences (NCATS).
An excerpt weighted towards active compounds, which were near 8.8% of everything screened.
HTT aggregate: reduces HttQ103-GFP aggregates in PC12 cells; PC12 HttQ103-GFP aggregates, Acumen cytometry, 40 h; Potency, µM (titrated, usually from 46.1 µM), for inactives: top-dose activity change, negative = inhibition, hits mostly inhibitors; 1.1% of 220,000 active; further: on the % scale 0 is the no-effect control and ±100 the full control effect; nearly all actives have a fitted effect of over 60% in size
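Ecdysone-promoter PC12 model expressing HTT exon 1 Q103 fused to GFP, induced by tebufenozide at 100 nM final. Compounds titrated; aggregates sized 1–25 µm scored on a 488 nm laser cytometer.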
ALDH1A1 inh: ALDH1A1 (human) enzyme inhibition | 7.3% of 220,000 active | P00352 | AID 1030 | Potency, µM (series often up to 75.3 µM), without a hit: top-dose activity, negative = inhibition, usual class: inhibitors | Purified ALDH1A1, NADH fluorescence, propionaldehyde substrate; active means well fitted inhibition curve with a large enough effect, not every such curve was filed as active; inconclusive means small, poorly fitted or top-dose-only effect, or another doubt; inactive means no such curve, though single readings can be large or run the other way;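 further: plate controls were no enzyme wells and a reference inhibitor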
Target sequence (P00352 whole entry, looked up): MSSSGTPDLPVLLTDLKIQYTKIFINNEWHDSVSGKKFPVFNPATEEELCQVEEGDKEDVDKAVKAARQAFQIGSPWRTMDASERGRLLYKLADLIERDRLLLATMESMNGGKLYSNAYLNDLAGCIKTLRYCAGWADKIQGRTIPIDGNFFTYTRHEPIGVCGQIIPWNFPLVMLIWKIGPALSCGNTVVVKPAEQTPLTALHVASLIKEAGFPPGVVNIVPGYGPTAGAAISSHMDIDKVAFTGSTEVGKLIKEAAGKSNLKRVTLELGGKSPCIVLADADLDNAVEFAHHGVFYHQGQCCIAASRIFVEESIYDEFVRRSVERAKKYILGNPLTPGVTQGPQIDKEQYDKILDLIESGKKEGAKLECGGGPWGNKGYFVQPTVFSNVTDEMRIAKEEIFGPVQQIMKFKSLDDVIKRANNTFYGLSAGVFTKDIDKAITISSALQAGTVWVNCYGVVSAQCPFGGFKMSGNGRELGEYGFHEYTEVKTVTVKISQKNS
Lamin A splicing: changes lamin A minigene splicing in HeLa cells | Potency, µM (top dose mostly 46.1 µM), for the others: top-dose ratio change, negative = inhibition, most hits filed as inhibitors | AID 1487 | HeLa LMNA splicing GFP/RFP minigene ratio, 48 h | 0.01% of 200,000 active; active means well fitted inhibition curve with a large enough effect in the signal ratio, with a control signal flat, not every such curve was filed as active; inconclusive means small, poorly fitted or top-dose-only effect, or effect the other way, or a change in a side signal; the % refers to the signal ratio; further: on the % scale 0 is the no-effect control and ±100 the full control effect
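S3 HeLa cells stably expressing lamin A-EGFP splicing minigene plus DsRed2, 600 cells/well, 48 h compound exposure at 37C. Laser-scanning cytometry; analysed as GFP (500-530 nm)/RFP (575-640 nm) total intensity ratio; 0.5% DMSO vehicle.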
HTT cytoprotect: Huntington cell model cytoprotection by ATP luminescence; 0.14% of 230,000 active; Potency, µM (series often up to 56.4 µM), for the others: cytoprotection (ATP increase), actives largely listed as activators; PC12 HTT-Q103 induced, cytoprotection, ATP luminescence, 40 h; further: % of control where 0% means no effect; nearly all actives have a fitted effect of over 45% in size
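Readout: ATPlite luminescence (ATP level). Model: stable PC12, inducible Htt exon1 Q103-GFP. Inducer: tebufenozide, 100 nM final. Compounds: dose series. No G418 in medium.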
HPGD inh: HPGD (human) dehydrogenase inhibition | AID 894 | purified HPGD, NADH fluorescence kinetic, PGE2 substrate | Potency, µM, without a hit: at the highest dose activity change, negative = inhibition, hits mostly inhibitors | P15428 | 4.3% of 150,000 active; active means well fitted inhibition curve with a large enough effect, not every such curve was filed as active; inconclusive means small, poorly fitted or top-dose-only effect, or another doubt; inactive means no such curve, though single readings can be large or run the other way; further: on the % scale 0 is the no-effect control and ±100 the full control effect
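20 nM HPGD preincubated 15 min at room temperature with compound in 50 mM Tris-HCl pH 8, 0.01% Tween 20. Started with 1 mM NAD+ and 30 uM prostaglandin E2; NADH fluorescence (360/450 nm) read 5 times over 30-s intervals, last minus first.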
Starred values were filed as active, the others as inactive; [ ] = another dose, or the depositor's remark. Unless noted, the call rests on the fitted dose curve; in most records, active means well fitted curve in the direction sought with a large enough effect; inconclusive means small, poorly fitted or top-dose-only effect, or another doubt; inactive means no such curve, though single readings can be large; an effect the other way counts as inactive or inconclusive. Potency means the concentration at half of the fitted maximal effect.

Results for O=C(COC(=O)c1ccc(=O)n(Cc2ccccc2)n1)Nc1ccc2c(c1)OCCO2 ?
HTT aggregate: inconclusive; ALDH1A1 inh: 8.9µM*; Lamin A splicing: 7%; HTT cytoprotect: -8%; HPGD inh: -19%

Results for Nc1cccc2nsnc12 ?
HTT aggregate: -20%[9.22 µM]; HTT cytoprotect: 16%[10 µM]

Results for CCCCc1ccc(C2C(C#N)=C(N)SC(N)=C2C#N)s1 ?
HTT aggregate: inconclusive; ALDH1A1 inh: inconclusive; Lamin A splicing: 22%; HTT cytoprotect: 21%; HPGD inh: 14µM*

What do the screens show for `COc1cc(NC(=O)CCc2c(C)nn(-c3ccc4nnc(C)n4n3)c2C)cc(OC)c1OC`?
Lamin A splicing: 2%[46 µM]

How did COc1ccc2c(c1)Cc1sc(NC(C)=O)nc1-2 do in these assays?
HTT aggregate: 3%; ALDH1A1 inh: inconclusive; Lamin A splicing: 7%; HTT cytoprotect: -22%; HPGD inh: -1%

Results for COc1ccc(CCNC(=O)c2ccc(Cl)c(S(=O)(=O)N(C)c3ccccc3)c2)cc1 ?
HTT aggregate: -3%; ALDH1A1 inh: 0%; Lamin A splicing: inconclusive; HTT cytoprotect: 0%[10 µM]; HPGD inh: -15%

How did CCCN1CCC(N2CCCC(C(=O)O)C2)CC1 (configuration not stated) do in these assays?
HTT aggregate: -1%; ALDH1A1 inh: -3%; HTT cytoprotect: -35%

How did CCOC(=O)c1cc(C)nc(SC)c1C#N do in these assays?
HTT aggregate: 17%[9.22 µM]; ALDH1A1 inh: 40µM*; HTT cytoprotect: 2%[10 µM]

How did CCN(CC)C(=O)c1ccc(S(=O)(=O)NCc2cccnc2)cc1 do in these assays?
HTT aggregate: 11µM*; ALDH1A1 inh: 5%; Lamin A splicing: inconclusive; HTT cytoprotect: 22%[10 µM]; HPGD inh: inconclusive

Results for C#CCOCCOCCOCCNc1nc(N2CCN(C(=O)[C@H](CCCCN)n3cc(C(N)[C@H](C)CC)nn3)CC2)nc(N2CCN(C(=O)[C@H](CCC(=O)O)n3cc(C(N)[C@H](C)CC)nn3)CC2)n1 (some centres not stated) ?
HTT aggregate: -7%[9.22 µM]; ALDH1A1 inh: 22µM*; HTT cytoprotect: -7%[10 µM]

Results for CCc1cc2c(N3CCCCC3)ncnc2s1 ?
HTT aggregate: -49%; ALDH1A1 inh: 20µM*; Lamin A splicing: inconclusive; HTT cytoprotect: -9%[10 µM]; HPGD inh: -27%

What do the screens show for `CC(=N/O)/C(C)=N\NC(=O)c1ccccn1`?
HTT aggregate: 4%; ALDH1A1 inh: 12%; Lamin A splicing: -7%[9.22 µM]; HTT cytoprotect: -92%

What do the screens show for `COc1ccc2c(c1)-c1c(ssc1=S)C(C)(C)N2C(=O)CSC1=NCCS1`?
HTT aggregate: 11µM*; ALDH1A1 inh: 15%; Lamin A splicing: inconclusive; HTT cytoprotect: 31%[10 µM]; HPGD inh: -9%

Results for O=[N+]([O-])c1cccc(-c2n[nH]c(=S)n2-c2ccccc2)c1 ?
HTT aggregate: -12%[9.22 µM]; HTT cytoprotect: 14%[10 µM]

Results for CC(C)(C)c1cc(CCC(=O)NNC(=S)NC(=O)c2ccccc2)cc(C(C)(C)C)c1O ?
HTT aggregate: inconclusive; ALDH1A1 inh: inconclusive; Lamin A splicing: inconclusive; HTT cytoprotect: inconclusive; HPGD inh: -18%

Results for CC(C)(C)c1cc(=O)[nH]c(SCc2ccccc2)n1 ?
HTT aggregate: -3%; ALDH1A1 inh: -11%; HTT cytoprotect: -18%

What do the screens show for `CCCn1c(SCC(=O)Nc2sc(C)c(C)c2C#N)nnc1C(C)C`?
HTT aggregate: inconclusive; ALDH1A1 inh: 2.8µM*; Lamin A splicing: -6%; HTT cytoprotect: -11%

Results for O=C(CCSCc1ccccc1Cl)NCCc1ccccc1 ?
Lamin A splicing: -8%[46 µM]

What do the screens show for `CC(C)(C)c1ccc(C(=O)Nc2ccc(N3CCOCC3)cc2)cc1`?
HTT aggregate: -1%; ALDH1A1 inh: -4%; Lamin A splicing: inconclusive; HTT cytoprotect: -28%; HPGD inh: -6%

How did CN(C)c1cc2c(c(N(C)C)c1)C(=O)c1ccccc1C2=O do in these assays?
HTT aggregate: -3%; ALDH1A1 inh: 0.71µM*; Lamin A splicing: -13%; HTT cytoprotect: -5%; HPGD inh: -17%
